Six compounds from PubChem BioAssay can be followed below.

Results filed as inconclusive are left out. The source made the active and inactive calls. Unless noted, no cut-off is given here; in the data, nearly all actives have AC50 up to about 30 µM.

The nature of assay [1]: growth inhibition of DIPG glioma cells, dose response, cell-based, JHH-DIPG-1, MIPE4.0, CellTiter-Glo, qHTS (AID 1347062; cut-off not given, nearly all actives have AC50 up to about 27 µM;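 for AC50: cells exposed to compound for two days before readout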). The conditions noted are these: JHH-DIPG-1 viability, CellTiter-Glo ATP luminescence. (ATP-based viability assays read luminescence as a measure of living cells.)
Assay [2] in a line: growth inhibition of DIPG glioma cells, dose response, cell-based, SU-DIPG-IV, MIPE4.0, CellTiter-Glo, qHTS (AID 1347063).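 Note: compound exposure lasted 48 hours before the viability readout.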 As to conditions: SU-DIPG-IV viability, CellTiter-Glo ATP luminescence.
Assay [3] in a line: growth inhibition of DIPG glioma cells, dose response, cell-based, SU-DIPG-XIII, MIPE5.0, CellTiter-Glo, qHTS (AID 1347064; cut-off not given, nearly all actives have AC50 up to about 23 µM;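 for AC50: cells exposed to compound for 48 hours before the viability read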). The conditions noted are these: SU-DIPG-XIII viability, CellTiter-Glo ATP luminescence.
Assay [4] is described as follows: viability loss in pontine glioma line – cell-based, SU-DIPG-XXV, MIPE5.0, CellTiter-Glo, qHTS, dose response (AID 1347065; cut-off not given, nearly all actives have AC50 up to about 26 µM;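 note: cells exposed to compound for 48 hours before ATP readout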). The conditions noted are these: CellTiter-Glo ATP luminescence.
The nature of assay [5]: SU-DIPG-VI glioma cell viability, MIPE4.0 library, CellTiter-Glo luminescence, qHTS (AID 1347066).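 Note: cells exposed to compound for 48 hours before readout.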 The conditions noted are these: CellTiter-Glo ATP luminescence.
A short description of assay [6]: JHH-DIPG-1 glioma cell viability, MIPE5.0 library, CellTiter-Glo luminescence, qHTS (AID 1347067; cut-off not given, nearly all actives have AC50 up to about 26 µM;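 note: cells exposed to compound for 48 hours before readout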). As to conditions: JHH-DIPG-1 glioma viability, CellTiter-Glo ATP luminescence.
Assay [7] is described as follows: SU-DIPG-XXV glioma cell viability, MIPE5.0 library, qHTS (AID 1347068; cut-off not given, nearly all actives have IC50 up to about 30 µM;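 for IC50: cells exposed to compound for 48 hours before viability readout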). On the technique in general: Quantitative high-throughput screening tests each substance at several concentrations.
The nature of assay [8]: sensitizers of A549 cells to miR-34 induction, primary screen, imaging, A549 dox-inducible miR-34, nuclei and caspase counts (AID 1347080;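 active = compounds whose cell count with miR-34 switched on is under 0.7 times the count with it off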). The conditions noted are these: A549 miR-34 inducible, Hoechst nuclei count, 48 h.
A short description of assay [9]: survival rescue of mitochondrial mutant cells in low glucose, primary screen, MELAS cybrids, Rieske KO mouse fibroblasts, CellTiter-Glo (AID 1508586;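 active = mean z-score across replicates of 1.96 or higher in either the MELAS or the Rieske mutant cell line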;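 note: z relative to plate mean and SD of compound and empty wells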).
Assay [10] in a line: LFS_MB_P medulloblastoma growth inhibition, cell-based, chromothripsis tumors, cisplatin or BGB combos (AID 1671449; in the data active = inhibition above about 80%;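 note: cells exposed for 96 hours; 0% = vehicle DMSO and 100% = killing by high DMSO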). As to conditions: LFS_MB_P medulloblastoma cells.
A short description of assay [11]: HDN33 neuroblastoma growth inhibition, cell-based, chromothripsis tumors, cisplatin or BGB combos (AID 1671450; in the data active = inhibition above about 80%;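 note: cells exposed to compound for four days; 0% = vehicle DMSO and 100% = cell killing by high DMSO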). As to conditions: HDN33 neuroblastoma cells, stronger effect = higher value.
The nature of assay [12]: ICB984 medulloblastoma cell growth inhibition, synergistic combos for chromothripsis tumors, cisplatin or BGB combos (AID 1671451; call rule not given here;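 note: cells exposed for 96 hours before readout; 0% = vehicle DMSO and 100% = killing by high DMSO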). The conditions noted are these: ICB984 medulloblastoma cells, drug combinations, stronger effect = higher value.
A short description of assay [13]: HTB85 osteosarcoma cell growth inhibition, synergistic combos for chromothripsis tumors, BGB or cisplatin IC20 combos (AID 1671453; in the data active = inhibition above about 80%;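 note: cells exposed for 96 hours before readout; 0% = vehicle DMSO and 100% = high DMSO killing control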). As to conditions: HTB85 osteosarcoma cells, drug combinations, stronger effect = higher value.
Assay [14] can be described thus: MDA-MB-436 breast carcinoma cell growth inhibition, synergistic combos for chromothripsis tumors, BGB or cisplatin combos (AID 1671458; call rule not given here;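 note: cells exposed for 96 hours; 0% = vehicle DMSO and 100% = killing by high DMSO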). The conditions noted are these: MDA-MB-436 breast carcinoma growth inhibition, drug combinations, stronger effect = higher value.
A short description of assay [15]: growth inhibition of BT084 medulloblastoma cells, cell-based, ICGC_MB145, cisplatin and BGB IC40 combos (AID 1671461; in the data active = inhibition above about 80%;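 note: cells exposed to drugs for 96 hours; 0% = vehicle DMSO and 100% = high DMSO full killing control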). The conditions noted are these: drug combinations, stronger effect = higher value.
Assay [16] is described as follows: growth inhibition of RCMB18 medulloblastoma cells, cell-based, cisplatin and BGB IC40 combos (AID 1671462; in the data active = inhibition above about 80%;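 note: cells exposed to compound for four days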). The conditions noted are these: stronger effect = higher value.
The nature of assay [17]: growth inhibition of CRL1545 osteosarcoma cells, cell-based, cisplatin and BGB IC20 combos (AID 1671464; in the data active = inhibition above about 80%;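 note: cells exposed to compound for 96 hours before readout; 0% = vehicle DMSO and 100% = high DMSO killing control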). The conditions noted are these: stronger effect = higher value.
The nature of assay [18]: growth inhibition of DIPG glioma cells, dose response, cell-based, SU-DIPG-XIII, MIPE4.0, CellTiter-Glo, qHTS (AID 1347061; cut-off not given, nearly all actives have AC50 up to about 37 µM;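 note: cells exposed to compound for 48 hours before readout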). The conditions noted are these: SU-DIPG-XIII viability, CellTiter-Glo ATP luminescence.
Setting [19] is: stronger effect = lower value, cell number ratio, induced over uninduced.
The mark [20] stands for this setting: measured here: relative caspase fold change +Dox/-Dox.
Where [21] appears, read: measured here: total cells with miR-34 induction, stronger effect = lower value.
The mark [22] stands for this setting: measured here: total cells without miR-34 induction.
Setting [23] is: MELAS cybrid survival, CellTiter-Glo 48 h, stronger effect = higher value.
Setting [24] is: Rieske KO mouse fibroblast survival, CellTiter-Glo 72 h.
Setting [25] is: measured here: with BGB IC20 combination, at 0.5 µM.
Where [26] appears, read: measured here: with cisplatin IC20 combination, at 0.5 µM.

The term AC50 denotes the midpoint of the concentration-response curve, whichever way the signal moves. For orientation: IC50 means the midpoint of a concentration-inhibition curve. The inhibition is the change of the read-out against control, counted positive when it falls.

`Cc1cccc(-c2nn(C(=S)Nc3ccccc3)cc2-c2ccnc3ccccc23)n1`: the result in assay [1], in [2], in assay [3], in assay [4], in [5] and in assay [6] was inactive. For the same compound, the compound was called inactive in [7].
As to `CCCNC(=O)Nc1ccc(Oc2ncnc3cc(OC)c(OC)cc23)cc1Cl`, the compound was classed as inactive in [1], in assay [2], in [5] and in [7]. For the same compound, the AC50 in assay [3] is 20.9 µM (active); in [6] it was 26.3 µM (active). Further, the fold change in assay [8] (setting [19]) was 0.924 (inactive); in assay [8] (setting [20]), 0.73. Also, the cell count in [8] (setting [21]) turned out to be 7400; in assay [8] (setting [22]), 8010. Moreover, the z-score in [9] (setting [23]) was 0.782 (inactive); in assay [9] (setting [24]), 0.0458.
For the compound `Cc1noc(-c2ccc(CSCCC(=O)O)cc2)c1NC(=O)OC(C)c1ccccc1Cl` (configuration not stated), the outcome in assay [1], in assay [2], in assay [3], in [4], in assay [5] and in [6] was inactive. Besides, the outcome in [7] was inactive. The figures for the fold change in assay [8] (setting [19]) and in assay [8] (setting [20]) were 0.888 (inactive) and 1.07, respectively. Also, the cell count came to 6620 in assay [8] (setting [21]) and 7460 in assay [8] (setting [22]). Also, the z-score was -0.439 (inactive) in assay [9] (setting [23]) and 0.718 in assay [9] (setting [24]).
Turning to `CO[C@H]1/C=C/O[C@@]2(C)Oc3c(C)c(O)c4c(O)c(c(/C=N\N5CCN(C6CCCC6)CC5)c(O)c4c3C2=O)NC(=O)/C(C)=C\C=C\[C@H](C)[C@H](O)[C@@H](C)[C@@H](O)[C@@H](C)[C@H](OC(C)=O)[C@@H]1C`, the half-maximal activity concentration (AC50) in assay [1] is 0.105 µM (active); in assay [2], 0.0935 µM (active); in assay [3], 23.5 µM (active); in assay [4], 26.3 µM (active). Further, the IC50 in assay [7] was 20.9 µM (active). Besides, the inhibition in assay [10] (at 0.5 µM, stronger effect = higher value) was 5.09% (inactive); in assay [10] (measured here: combination with BGB IC20, at 0.005 µM), -7.42%; in assay [10] (measured here: combination with BGB IC40, at 0.005 µM) it was -15%; in assay [10] (measured here: combination with BGB IC40, at 0.05 µM) it was -18.2%; in [10] (measured here: combination with cisplatin, at 0.5 µM, stronger effect = higher value), -6.85%; in [10] (measured here: combination with cisplatin, at 5 µM, stronger effect = higher value), 15%. The inhibition in assay [11] (BGB combo, at 5 µM) was 85.6%; in assay [11] (at 0.5 µM) it was -11.9% (inactive); in assay [11] (cisplatin combo, at 5 µM), 6.46%; in assay [11] (setting [25]) it was -21.1%; in assay [11] (setting [26]), -18.8%; in assay [11] (single agent, at 5 µM), -3.56%. In addition, the inhibition is -21.8% in [12] (BGB IC20 combo, at 0.005 µM); -25.4% in assay [12] (BGB IC40 combo, at 0.005 µM); -16.4% in assay [12] (BGB IC40 combo, at 0.05 µM); -17.3% (inactive) in [12] (at 0.5 µM); -19.6% in assay [12] (cisplatin combo, at 0.05 µM); -17.5% in [12] (cisplatin combo, at 0.5 µM). Besides, the inhibition in assay [12] (cisplatin combo, at 5 µM) was -18.6%; in assay [12] (measured here: 5 uM single agent, at 5 µM), -17.8%; in assay [13] (at 0.5 µM), 16% (inactive); in assay [13] (measured here: with BGB IC20, at 0.5 µM) it was 12.6%; in [13] (measured here: with BGB IC20, at 5 µM), 76.7%; in [13] (measured here: with cisplatin IC20, at 0.5 µM), 35.8%. The inhibition is 10.4% in assay [13] (measured here: with cisplatin IC20, at 5 µM); 35.1% in assay [13] (single agent, at 5 µM); -19% (inactive) in assay [14] (at 0.5 µM); -15.7% in assay [14] (measured here: BGB combination, at 0.5 µM); -5.36% in assay [14] (measured here: BGB combination, at 5 µM); -40.9% in [14] (measured here: cisplatin combination, at 0.5 µM). In addition, the inhibition in assay [14] (measured here: cisplatin combination, at 5 µM) is -22%; in assay [15] (at 0.5 µM), -28.3% (inactive); in assay [15] (cisplatin combination, at 0.5 µM) it was -31.9%; in assay [15] (cisplatin combination, at 5 µM), -20.9%; in assay [15] (measured here: BGB IC40 combination 0.05 uM, at 0.05 µM) it was -25.7%; in assay [15] (single agent, at 5 µM) it was -12.9%. For the same compound, the inhibition in [16] (at 0.5 µM) was -14.8% (inactive); in assay [16] (cisplatin combo, at 5 µM), 15%; in assay [16] (measured here: BGB IC40 combination, at 0.05 µM) it was -18.7%; in assay [16] (measured here: combination with cisplatin, at 0.5 µM) it was -14.5%; in assay [16] (single agent, at 5 µM), 27.7%; in [17] (at 0.5 µM), 4.23% (inactive). Besides, the inhibition in assay [17] (setting [25]) is 23.5%; in assay [17] (setting [26]), -7.81%; in assay [17] (single agent, at 0.05 µM), 8.47%; in assay [17] (single agent, at 5 µM), 73.2%.
Consider `CCOC(=O)N1CCN(/[N+]([O-])=N/Oc2cc(O/N=[N+](\[O-])N3CCN(C(=O)OCC)CC3)c([N+](=O)[O-])cc2[N+](=O)[O-])CC1`, for which the AC50 in assay [1] is 9.35 µM (active); in assay [2], 23.5 µM (active).
`CN(C)c1nc(Cc2ccc(NC(=O)c3ccc4ccccc4c3)cc2)nc(Cl)c1CC(=O)O`: the result in assay [18] and in [5] was inactive.
